Screening data: PubChem BioAssay, National Center for Advancing Translational Sciences (NCATS)
BAZ2B inh: inhibitors of human BAZ2B bromodomain | Q9UIF8 | AID 504333 | AlphaScreen BAZ2B-H3K14Ac peptide displacement | 4.4% of 360,000 active | Potency, µM (highest dose often 114 µM), inactives show at the top dose activity change, negative = inhibition, actives largely listed as inhibitors; further: on the % scale 0 is the no-effect control and ±100 the full control effect; nearly all actives have a fitted effect of over 60% in size
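Compounds, titrated to a top concentration of 110 uM, were incubated 30 min at room temperature with preformed BAZ2B/acetyl-K14 H3 peptide complex (50 nM each). Proximity signal was measured by AlphaScreen after 20 min with beads.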
Sfp inh: inhibitors of Bacillus subtilis Sfp phosphopantetheinyl transferase; Q9F4F7; Biochemical Sfp PPTase activity, qHTS; Potency, µM, for inactives: largest response in the series, negative = inhibition, usual class: inhibitors; 3.5% of 310,000 active; AID 1490;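 further: the enzyme is Sfp with the accession as filed and its product quenches rhodamine fluorescence; 0% = enzyme reaction without inhibitor and -100% = no enzyme wells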
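Step 1, compound plus 15 nM Sfp-PPTase, 15 min, room temperature. Step 2, add rhodamine-CoA (5 uM) and BHQ-2-YbbR (12.5 uM). Step 3, read 525/598 nm fluorescence at 0 and 30 min.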
HP1b chromo inh: inhibitors of HP1-beta chromodomain binding to methylated histone tails | Potency, µM (titrated, usually from 114 µM), inactives show at the top dose activity change, negative = inhibition, actives largely listed as inhibitors | P83916 | AID 540317 | AlphaScreen HP1-beta / biotin-H3K9me3 peptide binding | 0.56% of 390,000 active; further: nearly all actives have a fitted effect of over 70% in size
Target sequence (P83916 whole entry, looked up): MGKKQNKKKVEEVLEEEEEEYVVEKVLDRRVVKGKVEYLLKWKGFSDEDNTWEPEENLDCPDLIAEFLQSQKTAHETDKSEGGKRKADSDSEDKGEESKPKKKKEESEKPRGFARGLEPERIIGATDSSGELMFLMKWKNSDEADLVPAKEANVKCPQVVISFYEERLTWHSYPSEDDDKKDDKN
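HP1-beta protein (50 nM final) preincubated 30 min at room temperature with biotinylated H3(1-18)K9me3 peptide (50 nM) in PBS pH 7.4, 0.01% Tween-20, then compound added for 30 min. AlphaScreen streptavidin donor/nickel chelate acceptor beads (10 ug/mL final), 30 min dark, luminescence read.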
JMJD2A Tudor: blocks the human JMJD2A Tudor domain; O75164; Potency, µM (series often up to 114 µM), inactives show at the highest dose activity change, negative = inhibition, usual class: inhibitors; 4.4% of 390,000 active; AlphaScreen JMJD2A-Tudor / H3K4me3 peptide binding; further: on the % scale 0 is the no-effect control and ±100 the full control effect; nearly all actives have a fitted effect of over 50% in size
G9a block: inhibitors of human histone lysine methyltransferase G9a. Potency, µM (top dose mostly 102 µM), inactives show at the highest dose activity, negative = inhibition, most hits filed as inhibitors. 8.8% of 350,000 active. Q96KQ7. G9a H3K9 monomethylation, AlphaScreen, 2 h; further: on the % scale 0 is the no-effect control and ±100 the full control effect; nearly all actives have a fitted effect of over 75% in size
Target sequence (Q96KQ7 913-1193 limits assumed): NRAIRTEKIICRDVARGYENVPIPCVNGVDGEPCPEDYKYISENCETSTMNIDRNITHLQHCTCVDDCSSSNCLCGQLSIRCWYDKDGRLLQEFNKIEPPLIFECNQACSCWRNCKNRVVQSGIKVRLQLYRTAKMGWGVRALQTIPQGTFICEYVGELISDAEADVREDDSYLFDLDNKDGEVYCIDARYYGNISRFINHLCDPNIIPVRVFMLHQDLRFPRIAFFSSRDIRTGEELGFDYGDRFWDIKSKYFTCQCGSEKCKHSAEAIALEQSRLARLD
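G9a (20 nM) was preincubated 15 min with compound, then reacted 2 h at room temperature with 500 nM biotin-H3K9 peptide and 20 µM SAM. Monomethyl-H3K9 detected by AlphaScreen using anti-H3K9me1 antibody.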
* hit, by the source's call; ? = inconclusive; · = not tested or not shown; [ ] = dose if it differs, or a comment. Most compounds without a hit are left out; they make up all but 12% or so of the library. The call rests on the fitted dose curve; in most records, active means well fitted curve in the direction sought with a large enough effect; inconclusive means small, poorly fitted or top-dose-only effect, or another doubt; inactive means no such curve, though single readings can be large; an effect the other way counts as inactive or inconclusive. Potency means the concentration at half of the fitted maximal effect.

SMILES	BAZ2B inh	Sfp inh	HP1b chromo inh	JMJD2A Tudor	G9a block
CC1CCc2c(sc(NC(=O)COC(=O)c3ccc(O)cc3)c2C#N)C1 (stereo not given)	-32%	?	-4%	?	40µM*
C[C@H](NC(=O)[C@@H]1Cc2ccccc2CN1)C(=O)NC[C@H]1CC[C@H](C(=O)O)CC1	-13%	-3%	33%	-18%	15%
COc1ccc(C(=O)N2CCCC(CO)(Cc3ccccc3C)C2)o1 (stereo not given)	-34%	-10%	-17%	-17%	79µM*
C=CCn1c(SCC(=O)Nc2sccc2C(N)=O)nc2ccc(Cl)cc2c1=O	-7%	45µM*	30%	-20%	?
COc1ccccc1NC(=O)CC1Sc2ccc(C(F)(F)F)cc2NC1=O (stereo not given)	3%	·	38%	-10%	1%[59 µM]
Cc1nnc(N/N=C/c2cccc(OCc3ccc(Cl)c(Cl)c3)c2)n1N	?	71µM*	-5%	?	10µM*
O=C(Cc1cccc(NC(=O)C2CCCN(C(=O)C3CCC3)C2)c1)Nc1ccc(C(=O)N2CCCCC2)cc1 (stereo not given)	·	·	21%	-16%	·
CN(CC[C@@H](Oc1ccc(C(F)(F)F)cc1)c1ccccc1)CC(=O)O	·	-13%	·	·	?
CCOC(=O)C1CCN(C(=O)Cn2cnc3sc(C)c(S(=O)(=O)N4CCC(C)CC4)c3c2=O)CC1	0%	7%	5%	-10%	11%
CCc1ccc(C2CC(c3ccccc3)Nc3nc(N)nn32)cc1 (stereo not given)	-20%	6%	55%	-8%	6%
COc1ccc2oc(C)c(C(=O)NN)c2c1	-11%	-18%	24%	-23%	10µM*
Cc1ccccc1N1CCN(C2CCCN(C(=O)c3cnsn3)C2)CC1 (stereo not given)	-16%[57.1 µM]	8%	31%	-4%	2%
CN1CCN(S(=O)(=O)c2ccc(N3CCN(c4ccc(O)cc4)CC3)c([N+](=O)[O-])c2)CC1	?	·	71µM*	32µM*	7.9µM*
Cc1occc1C(=O)NCc1cccc(CNC(=O)c2ccoc2C)c1	50µM*	?	?	56µM*	22µM*
COc1cc(C(C(=O)NCC2CCCO2)N(C(=O)Cn2nnc3ccccc32)c2ccc(C(C)=O)cc2)ccc1O (stereo not given)	0%	7%	19%	-13%	?
N#Cc1cc2c(=O)n3ccccc3nc2n(Cc2ccco2)c1=NC(=O)c1ccco1	-12%	40µM*	17%	?	?
CCOC(=O)c1cc(-c2ccccc2)n(CCCC(=O)Nc2cccc(Cl)c2C)c1C	-9%	·	9%	-15%	-18%[59 µM]
CSCCC(NC=C1C(=O)OC(C)(C)OC1=O)C(=O)O (stereo not given)	-30%	-16%	15%	79µM*	-11%
CC1CCN(CCCNC(=O)CN2C(=O)CSc3ccc(S(=O)(=O)N4CCOCC4)cc32)CC1	2%	16%	7%	-8%	-13%
Cc1ccc(S(=O)(=O)CC(=O)Nc2nc3c(C)cc(C)cc3s2)cc1	-14%	·	23%	-25%	-6%[59 µM]
COc1cc(OC)c(Nc2nc3ccc(C)cc3n3nnnc23)cc1Cl	-2%	·	50%	7%	-6%[59 µM]
CCOc1ccc(OCC)c(NC(=O)c2cnn(-c3ccc(F)cc3)c2-n2cccc2)c1	-15%	·	28%	-30%	-12%[59 µM]
Cc1cccc2cc(C3CC(c4cccs4)=NN3C(=O)CCC(=O)O)c(Cl)nc12 (stereo not given)	?	1%	0%	32µM*	6%[59 µM]
Cn1cccc1CC(=O)N/N=C\c1cccs1	50µM*	0%	6%	-22%	·
O=C(COC(=O)CC1SC(N2CCCC2)=NC1=O)Nc1c(F)c(F)c(F)c(F)c1F (stereo not given)	13%	·	20%	-8%	-4%[2.33 µM]
SMILES	BAZ2B inh	Sfp inh	HP1b chromo inh	JMJD2A Tudor	G9a block
COCc1ccc(O)c2ncccc12	1.8µM*	-3%	51%	40µM*	?
COc1ccc2c(c1)Cc1sc(NC(=O)c3ccccc3)nc1-2	-5%	50µM*	25%	-8%	?
O=C(NCC(c1cccs1)N1CCOCC1)c1cc([N+](=O)[O-])ccc1Cl (stereo not given)	9%	-6%	28%	-5%	45µM*
COCCNCCCOc1ccc(Br)cc1Cl	?	6%	?	3.2µM*	10µM*
COc1ccc(C2C(C#N)=C(SCC(=O)Nc3ccc(C)cc3)NC3=C2C(=O)CC(C)(C)C3)cc1 (stereo not given)	-7%	?	35%	-6%[57.1 µM]	?
CCN(CC)CCCN1C(=O)C(=O)/C(=C(/O)c2ccc3c(c2)CC(C)O3)C1c1ccncc1 (stereo not given)	1%	7%	·	·	-22%
C=CCNC(=O)CN1CCN(C(c2ccccc2)c2ccccc2)CC1	50µM*	-18%	?	20µM*	11µM*
CCn1nc(C(=O)OCC(=O)Nc2ncc(Cl)c(C)c2Cl)c2ccccc2c1=O	?	2%	-15%	?	50µM*
O=C(NCCS(=O)(=O)N1CCN(c2ccccc2F)CC1)C1CC(=O)N(c2ccccc2)C1 (stereo not given)	-1%	12%	13%[57 µM]	-8%	16%
O=C(CCN1CCOCC1)c1ccc2c(c1)OCCO2	3%	-15%	27%	-11%	8.9µM*
CC(C)c1ccc(NC(=O)COC(=O)c2c[nH]c(=O)[nH]c2=O)cc1	6%	0%	16%	?	16µM*
Cc1c(C)n(Cc2ccccc2)c2ccc(C(=O)N3CCN(c4ccccc4)CC3)cc12	?	·	?	14µM*	?
O=C(O)c1ccccc1/C=N/Nc1ccc(S(=O)(=O)N2CCCC2)cc1[N+](=O)[O-]	?	-1%	-2%	-35%	?
COc1ccc(N2CC(NC(=O)c3cc4ccccc4o3)CC2=O)cc1 (stereo not given)	5%	·	40%	-23%	8%[59 µM]
CC1=CC(C)(C)Nc2cc(C)c(C)cc21	50µM*	?	?	50µM*	32µM*
Cc1c(NC(=O)Nc2ccc(Cl)c(Cl)c2)sc2nc3n(c(=O)c12)CCC(C)CC3 (stereo not given)	-1%	·	30%	-7%	3%[59 µM]
C=CCNc1nc(C(=O)OCC(=O)c2ccccc2)cs1	?	8%	10%	-12%	·
Cc1ccc(NC(=O)CN(C)S(=O)(=O)c2cccc3cccnc23)cc1C	2%	10%	33%	1%	1%
CC1Cc2cc(/C(O)=C3/C(=O)C(=O)N(CCCn4ccnc4)C3c3ccc(F)cc3)ccc2O1 (stereo not given)	-24%[57.1 µM]	20%	40%	-24%	45µM*
CC(CS(=O)(=O)c1ccc2c(c1)NC(=O)CS2)C(=O)NCc1ccccc1Cl (stereo not given)	14µM*	-1%	13µM*	25µM*	?
O=C(NN1C(=O)C2C3C=CC(O3)C2C1=O)c1cccc(O)c1 (stereo not given)	-3%	45µM*	43%	-13%	7.9µM*
Cc1cc(OC(=O)c2ccc(C)c(C)c2)c([N+](=O)[O-])c(=O)[nH]1	-20%	15%	18%[57 µM]	1%	-15%
C=CCOc1c(Br)cc(CNn2c(C)n[nH]c2=S)cc1OCC	-32%	-7%	23%	?	16µM*
